In the library only some 10% were active in any assay of this set; here they are far more common.
GLS inhibitor = inhibitors of human glutaminase (GLS) | Potency, µM (doses to about 45.5 µM), for the others: at the top dose activity change, negative = inhibition, usual class: inhibitors | O94925 | AID 624170 | GLS enzymatic activity, qHTS titration | actives 0.21% (n = 410,000); also: % is scaled to controls: 0 for no effect and ±100 for the full control effect
Target sequence (O94925 whole entry, looked up): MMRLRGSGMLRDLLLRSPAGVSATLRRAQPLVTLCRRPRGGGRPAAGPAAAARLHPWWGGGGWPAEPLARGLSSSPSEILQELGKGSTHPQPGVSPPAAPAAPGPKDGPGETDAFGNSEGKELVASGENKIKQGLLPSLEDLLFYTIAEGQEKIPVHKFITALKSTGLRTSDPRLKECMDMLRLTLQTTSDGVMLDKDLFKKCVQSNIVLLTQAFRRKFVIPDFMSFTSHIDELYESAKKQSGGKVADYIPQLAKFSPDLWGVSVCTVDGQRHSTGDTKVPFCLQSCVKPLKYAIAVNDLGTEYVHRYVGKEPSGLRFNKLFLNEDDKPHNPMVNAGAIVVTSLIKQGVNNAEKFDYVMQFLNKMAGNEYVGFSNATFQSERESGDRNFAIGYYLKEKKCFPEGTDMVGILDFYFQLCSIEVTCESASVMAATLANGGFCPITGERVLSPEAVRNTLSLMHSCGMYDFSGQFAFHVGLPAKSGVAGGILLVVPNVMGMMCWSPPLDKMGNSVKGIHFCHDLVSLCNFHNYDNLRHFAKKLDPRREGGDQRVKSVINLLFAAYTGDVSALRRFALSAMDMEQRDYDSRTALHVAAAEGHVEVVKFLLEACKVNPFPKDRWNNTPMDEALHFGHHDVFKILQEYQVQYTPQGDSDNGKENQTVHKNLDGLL
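Enzyme dispensed in phosphate buffer (45 mM, pH 8.2, 0.02% Tween-20), compounds pinned in, then 1 mM L-glutamine solution and the glutamate oxidase–HRP–Amplex Red mix added; fluorescence read immediately and again after 30 min at room temperature.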
HP1b chromo inh = inhibitors of HP1-beta chromodomain binding to methylated histone tails; AlphaScreen HP1-beta / biotin-H3K9me3 peptide binding; actives 0.56% (n = 390,000); AID 540317; Potency, µM (series often up to 114 µM), without a hit: at the highest dose activity change, negative = inhibition, most hits filed as inhibitors; P83916; also: nearly all actives have a fitted effect of over 70% in size
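AlphaScreen: HP1-beta (50 nM) preformed 30 min with biotin-H3(1-18)K9me3 peptide (50 nM) in PBS pH 7.4, 0.01% Tween-20. Compound added for 30 min at RT, then streptavidin donor/nickel chelate acceptor beads (10 ug/mL) for 30 min.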
JMJD2A Tudor inh = blocks the human JMJD2A Tudor domain; O75164; AlphaScreen JMJD2A-Tudor / H3K4me3 peptide binding; Potency, µM (highest dose often 114 µM), for the others: top-dose activity change, negative = inhibition, most hits filed as inhibitors; actives 4.4% (n = 390,000); AID 504339; also: % is scaled to controls: 0 for no effect and ±100 for the full control effect; nearly all actives have a fitted effect of over 50% in size
G9a block = blocks human histone lysine methyltransferase G9a. Q96KQ7. G9a H3K9 monomethylation, AlphaScreen, 2 h. actives 8.8% (n = 350,000). Potency, µM (highest dose often 102 µM), for the others: at the highest dose activity, negative = inhibition, hits mostly inhibitors; also: % is scaled to controls: 0 for no effect and ±100 for the full control effect; nearly all actives have a fitted effect of over 75% in size
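Compounds were preincubated with 20 nM G9a for 15 min, after which biotinylated H3K9 peptide (500 nM) and SAM (20 uM) started a 2 h room-temperature reaction. Monomethylated product was quantified by antibody-based AlphaScreen chemiluminescence.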
BAZ2B inh = blocks human BAZ2B; Q9UIF8; AlphaScreen BAZ2B-H3K14Ac peptide displacement; Potency, µM (titrated, usually from 114 µM), without a hit: at the highest dose activity change, negative = inhibition, actives largely listed as inhibitors; actives 4.4% (n = 360,000); also: % is scaled to controls: 0 for no effect and ±100 for the full control effect; nearly all actives have a fitted effect of over 60% in size
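AlphaScreen luminescence quantifies BAZ2B engagement of H3K14Ac peptide; the protein and biotinylated peptide are both at 50 nM final, buffer PBS pH 7.4 with 0.01% Tween-20, all steps at room temperature.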
Numbers without * were called inactive; ? = inconclusive; · = no result shown; [ ] = remark or other dose. Calls follow the shape of the dose curve; as a rule, active = well fitted curve in the direction sought with a large enough effect; inconclusive = small, poorly fitted or top-dose-only effect, or another doubt; inactive = no such curve, though single readings can be large; an effect the other way counts as inactive or inconclusive. Potency is read from the fitted curve at half-maximal effect.

SMILES | GLS inhibitor | HP1b chromo inh | JMJD2A Tudor inh | G9a block | BAZ2B inh
COc1ccc(N=N/C(C(C)=O)=C(/C)O)cc1 | 15.5% | -4.3% | -30.4% | 1.0% | -29.2%
O=c1c2ccccc2nnn1CSc1nnc(Nc2ccccc2)s1 | -8.0% | 24.2% | 1.0% | 44.7µM* | -4.3%
Nc1nc(SCn2nnc3ccccc3c2=O)n[nH]1 | 8.2% | 18.8% | -10.1% | 50.1µM* | -10.7%
CC(=O)N1C(=O)/C(=C2\SC(=S)N(c3c(C)n(C)n(-c4ccccc4)c3=O)C2=O)c2ccccc21 | 1.1% | ? | -20.1% | 3.98µM* | -34.2%
O=S(=O)(NCc1csc(-c2ccccc2)n1)c1cccc(F)c1 | -6.2% | 45.2% | 5.0% | 2.7%[59 µM] | 11.0%
O=C(/C=C/c1ccco1)NC(=S)Nc1cccc(-c2nc3ccccc3o2)c1 | 18.6% | -17.6% | 50.1µM* | ? | 44.7µM*
C=CCN(c1ccccc1)S(=O)(=O)c1cccc(C(=O)NNC(=O)c2ccccc2O)c1 | 16.3% | 3.8% | 89.1µM* | 31.0% | -10.0%
CCN(C#N)c1nc(NC(C)C)nc(NC(C)C)n1 | -1.8% | 27.5% | 1.3% | ? | -2.4%
CC(=O)N1CCN(c2ccc(NCc3cccc4ccccc34)cc2)CC1 | ? | ? | 22.4µM* | 8.91µM* | 31.6µM*
CC1CC1C(=O)OCC(=O)NCc1ccc(Cl)cc1 (centres undefined) | 2.9% | 20.7% | 15.5% | 7.7%[59 µM] | -5.6%
CN1C(=O)/C(=C2/C=Cc3ccccc3N2CCCS(=O)(=O)O)SC1=S | 29.6% | ? | ? | ? | 44.7µM*
CC(C)OC(=O)c1c(NC(=O)c2ccco2)sc2c1CCCCC2 | -0.6% | 100.0% | 43.8% | -40.1%[59 µM] | 35.8%
CC(=O)Nc1nc(N2C(=O)c3ccccc3C2=O)n(-c2ccccc2)n1 | -1.1% | 54.7% | 79.4µM* | ? | ?
CCc1cc(C(=O)N2CCN(c3ccccc3)CC2)no1 | 18.0% | 26.5% | -7.5% | 3.0%[59 µM] | 2.1%
CNc1nnc(SCC(=O)c2c(N)n(C3CC3)c(=O)[nH]c2=O)s1 | -2.4% | 9.1% | -9.9% | 44.7µM* | 10.6%
COc1cc(CN2CCN(Cc3ccccc3C(F)(F)F)CC2)cc(OC)c1OC | 3.7% | 25.1µM* | 0.794µM* | -17.5%[2.33 µM] | 20µM*
O=c1/c(=C/c2ccccn2)sc2n1CN(c1ccccc1)CN=2 | -8.5% | -37.2% | 3.8%[11.4 µM] | 50.1µM* | 6.9%
Cc1cccc(N2CCN(S(=O)(=O)c3cccc4nonc34)CC2)c1C | -3.3% | -18.3% | ? | 20µM* | ?
COc1ccccc1CN1CCN(C(=O)c2cccc3ccccc23)CC1 | 4.0% | ? | 20µM* | · | ·
COc1cc(C(=O)OCC(=O)Nc2ccc(N3CCOCC3)cc2)ccc1OCC(C)C | 4.3% | 23.9% | 12.9% | 6.31µM* | 0.5%
CCc1nnc(NS(=O)(=O)c2ccc(NC(=S)NC(=O)/C=C/c3ccc(OC)cc3)cc2)s1 | 23.9% | ? | 31.6µM* | 50.1µM* | ?
COc1ccc(OC)c(CCNC(=O)Cn2sc3nc(C)cc(C)c3c2=O)c1 | · | · | · | 1µM* | 50.1µM*
Cc1cc(NC(=O)CN2CCC(C)CC2)nc2c1c(=O)oc1ccccc12 | -5.8% | 24.0% | 4.8% | 5.0%[59 µM] | 0.9%
CN1CCCC(OC(=O)COc2ccccc2)C1 (centres undefined) | 12.3% | 10.7% | -5.0% | 50.1µM* | -4.5%
CS(=O)(=O)N1CCN(Cc2ccccc2C(F)(F)F)CC1 | -17.3% | 30.2% | -15.8%[11.4 µM] | 14.1%[59 µM] | 2.8%
SMILES | GLS inhibitor | HP1b chromo inh | JMJD2A Tudor inh | G9a block | BAZ2B inh
CC1=CC(C)(C)Nc2ccc(OC(=O)C(Cc3ccccc3)N3C(=O)c4ccccc4C3=O)cc21 (centres undefined) | -2.7% | ? | ? | ? | ?
COc1ccc(Cl)cc1NC(=O)CN(C)CC(=O)Nc1cccc(S(=O)(=O)N2CCCC2)c1 | -10.2% | 37.6% | -10.3% | 3.7%[0.501 µM] | -5.8%
CCN1CCN(CCn2c(=S)[nH]c3cc4c(cc3c2=O)OCO4)CC1 | · | 21.8% | ? | -1.3%[12.7 µM] | 3.5%
Cc1ccc(O)c(NC(=O)c2noc3c2CCCC3)c1 | 29.1% | 11.8% | -13.0% | 10.5%[59 µM] | 0.4%
COCCn1nnnc1C(C(C)C)N1CCOCC1 (centres undefined) | 16.6% | 18.0% | -23.0% | 79.4µM* | -3.4%
Cc1cc(C)nc(N(C#N)CN2C(=O)c3ccccc3C2=O)n1 | -0.7% | 11.2% | -0.6% | 4.8%[12.7 µM] | 29.8%
O=C(/C=C/c1ccccc1)OCCN=C1NS(=O)(=O)c2ccccc21 | -0.2% | 9.7% | -0.7% | 23.9% | -2.0%
Cc1cccc(Nc2cc(C)c3c(O)cccc3n2)c1C | 39.8% | -2.8% | 44.7µM* | 50.1µM* | 39.8µM*
CN(c1ccccc1)c1ccc(/C=C(\CCC(=O)O)c2nc3ccccc3s2)cc1[N+](=O)[O-] | -5.3% | ? | 44.7µM* | ? | 11.2µM*
COc1ccc(-c2[nH]c(-c3ccc(C)cc3)nc2SCC(=O)NC2CCCC2)cc1 | -9.7% | -7.1% | ? | 50.1µM* | ?
COc1ccc(C(=O)NNC(=S)NC(=O)c2cccc([N+](=O)[O-])c2)cc1 | 26.2% | 6.3% | -17.2% | · | ·
COc1ccc(OC)c(NC(=O)C(CC(=O)O)NCc2ccco2)c1 (centres undefined) | 14.3% | -12.4% | 44.7µM* | ? | -31.2%
Cc1ccc(S(=O)(=O)N(C(=O)c2ccco2)c2cc3sc(=O)oc3c3ccccc23)cc1 | -1.1% | ? | ? | 1.78µM* | ?
COc1ccccc1Nc1ccc(NS(=O)(=O)c2ccc(C(C)=O)cc2)cc1 | 33.5% | ? | 39.8µM* | 35.5µM* | ?
O=C(NCc1cccnc1)c1cc(-c2ccco2)on1 | -2.1% | 23.1% | -8.3% | 39.8µM* | -33.9%
COc1ccc(NCc2nc3ccccc3n2CCOc2ccccc2)cc1 | -0.8% | -67.2% | 39.8µM* | 31.6µM* | 17.8µM*
O=C(C1=NNC2C(=O)N(c3ccccc3)C(=O)C12)c1nc(Cl)ccc1Cl (centres undefined) | 1.4% | 23.3% | -7.0% | 7.8% | 0.9%
O=C(c1ccc(F)cc1)c1cnc(Nc2ccccc2)s1 | 3.0% | 37.1% | -13.0% | -23.3% | -16.6%
CC(C)OCCCn1c(=O)c2ccccc2n2c(-c3ccc(F)cc3)nnc12 | 3.1% | -1.0% | ? | 28.2µM* | ?
CC(=O)N1CCc2cc(S(=O)(=O)NC(C)c3ccccc3)ccc21 (centres undefined) | -18.3% | 29.5% | -2.7% | -1.0% | -12.5%
CC1CC2=C(NC(=S)NC2c2cccc(F)c2)/C(=C/c2cccc(F)c2)C1 (centres undefined) | 25.9% | ? | ? | 31.6µM* | ?
CN(C)CCCN(C(=O)c1ccc(S(=O)(=O)N2CCc3ccccc3C2)cc1)c1nc2c(F)cccc2s1 | -6.7% | 35.4% | -6.8% | -11.7% | -9.3%

Screens deposited in PubChem BioAssay by National Center for Advancing Translational Sciences (NCATS).
